Paper PMC12670160, “A drug-repurposing screen of FDA- and EMA-approved drugs identifies two NF-κB inhibitors active against eumycetoma” (Journal of Antimicrobial Chemotherapy, 2025)
Counter-ions that a name gives are not always drawn. Like-named read-outs stand apart in the source and are kept apart here. About 130 (2.5%) of roughly 5,300 compounds showed an effect of 50% or more. The full list was thinned out, with strong results kept by preference.

System: M. mycetomatis strain mm55
Details: primary screen, metabolic activity vs growth control, 96 h, 2 µM, inhibitor
[1] = Madurella mycetomatis metabolic activity at 2µM (%)

| Structure (SMILES) | % viability | % viability [1] |
| --- | --- | --- |
| COc1ccc(Nc2nccc(NCCO)n2)cc1 [ONC0000720, cardiogenolc] | 79.31% |  |
| NC[C@H]1O[C@H](O[C@H]2C(O[C@@H]3O[C@H](CO)[C@@H](O)[C@H]3O)[C@@H](O)[C@H](N)C[C@@H]2N)[C@H](N)[C@@H](O)[C@@H]1O (some centres unmarked) [ONC0002301, ribostamycin sulfate] | 111.7% |  |
| O=C1CN(/N=C/c2ccc(-c3ccc([N+](=O)[O-])cc3)o2)C(O)=N1 [ONC0003073, dantrolene] | 104.9% |  |
| O=C(O)c1ccccn1 [ONC0003765, picolinicacid] | 105.8% |  |
| CCN(CC)CCNC(=O)COc1ccc(OC)cc1 [ONC0000676, mefexamide hydrochloride] | 93.51% |  |
| Cc1ccc(C(C)C)c(OC=C2NCCN2)c1 [ONC0005561, tymazoline] | 90.75% |  |
| CS(=O)(=O)c1ccc(Oc2cc(F)cc(C#N)c2)c2c1[C@H](O)C(F)(F)C2 [ONC0001118, pt2385] | 47.48% |  |
| COc1cc2nc(N3CCCN(C)CC3)nc(NC3CCN(Cc4ccccc4)CC3)c2cc1OC [ONC0004534, bix 01294] | 44.63% |  |
| O=C1OC2(c3cc(I)c(O)c(I)c3Oc3c2cc(I)c(O)c3I)c2c(Cl)c(Cl)c(Cl)c(Cl)c21 [ONC0002798, rose bengal sodium salt] |  | 83.07% |
| O=C(CCCCCCC(=O)NO)NO [ONC0001756, sbha] | 85.39% |  |
| CC(C)(C)[C@@]1(O)CCN2C[C@@H]3c4ccccc4CCc4cccc(c43)[C@H]2C1 [ONC0002006, butaclamolhcl] | 90.12% |  |
| NCC(=O)O [ONC0001985, glycine] | 104.5% |  |
| O=c1[nH]c(=O)n([C@H]2C[C@H](O)[C@@H](CO)O2)cc1Br [ONC0001774, 5brdu] | 105.2% |  |
| COc1cc2c(NC3CCN(C)CC3)nc(N3CCCN(C)CC3)nc2cc1OCCOCCN(C)C [ONC0002054, unc0321] | 65.32% |  |
| CCN(CC)c1ccc(C(=C2C=CC(=[N+](CC)CC)C=C2)c2ccccc2)cc1 [ONC0002765, brilliant green] | 123.8% |  |
| O=C(O)Cc1ccc(OCc2ccccc2)c(Cl)c1 [ONC0002166, benzofenac] | 78.33% |  |
| CC(C)Oc1cccc(CC(=O)N2CCC[C@](CC[N+]34CCC(c5ccccc5)(CC3)CC4)(c3ccc(Cl)c(Cl)c3)C2)c1 [ONC0001589, sr140333] | 65.88% |  |
| Cc1c(N)nc([C@H](CC(N)=O)NC[C@H](N)C(N)=O)nc1C(=O)N[C@H](C(=O)N[C@H](C)[C@@H](O)[C@H](C)C(=O)N[C@H](C(=O)NCCc1nc(-c2nc(C(=O)NCCCNCCCCN)cs2)cs1)[C@@H](C)O)[C@@H](O[C@@H]1O[C@@H](CO)[C@@H](O)[C@H](O)[C@@H]1O[C@@H]1O[C@H](CO)[C@@H](O)[C@H](OC(N)=O)[C@@H]1O)c1cnc[nH]1 [ONC0002990, bleomycetin] | 3.217% |  |
| COC(=O)[C@H]1[C@@H](C)[C@@H](OC)C=CO[C@@]2(C)Oc3c(C)c(O)c4c(O)c(cc(O)c4c3C2=O)NC(=O)/C(C)=C\C=C/[C@@H](C)[C@@H](O)[C@@H](C)[C@H](O)[C@@H]1C [ONC0003453, rifamycin sv sodium salt] | 53.39% |  |
| OC[C@H]1O[C@@H](O[C@@H]2[C@H](O)[C@@H](O)[C@H](O[C@H]3[C@H](O)[C@@H](O)C(O)O[C@@H]3CO)O[C@@H]2CO)[C@H](O)[C@@H](O)[C@H]1O (some centres unmarked) [ONC0004130, 4galactosyllactose] | 126.3% |  |
| Nc1nc(=O)n([C@H]2C[C@H](O)[C@@H](CO)O2)cc1Cl [ONC0003690, 5chloro2deoxycytidine] | 55.79% |  |
| O=c1[nH]ccc2cc(OC3CCNCC3)ccc12 [ONC0001198, sar407899 hydrochloride] | 94.6% |  |
| CCOC(=O)Nc1nc2ccccc2[nH]1 [ONC0004223, lobendazole] | 137.9% |  |
| c1cnc(NCc2ccc(CNc3ncccn3)cc2)nc1 [ONC0002000, msx122] | 83.13% |  |

| Structure (SMILES) | % viability | % viability [1] |
| --- | --- | --- |
| C[C@H](Nc1ncnc2[nH]cnc12)c1cc2cccc(Cl)c2c(=O)n1-c1ccccc1 [ONC0004561, duvelisib ipi145 ink1197] | 69.33% |  |
| CCCC(=O)Nc1ccc(OCC(O)CNC(C)C)c(C(C)=O)c1 (stereo not drawn) [ONC0003369, acebutolol hydrochloride] | 44.26% |  |
| O=C(O)/C=C\c1c[nH]cn1 [ONC0002668, cisurocanic acid] | 45.73% |  |
| Nc1nc2c(c(=O)[nH]1)NC(CNc1ccc(C(=O)N[C@@H](CCC(=O)O)C(=O)O)cc1)CN2 (stereo partly drawn) [ONC0005519, tetrahydrofolicacid] | 129.8% |  |
| OC[C@H]1O[C@H](O[C@H]2O[C@H](CO)[C@@H](O)[C@H](O)[C@H]2O)[C@H](O)[C@@H](O)[C@@H]1O [ONC0003487, trehalose] | 42.59% |  |
| Nc1nc(O)c2ncn(COC(CO)CO)c2n1 [ONC0003983, ganciclovir hydrate] | 92.25% |  |
| CC(C)C(=O)SCCCCC[C@H](NC(=O)OC(C)(C)C)C(=O)NC12CC3CC(CC(C3)C1)C2 [ONC0002528, tcshdac620b] | 72.9% |  |
| NC(=O)c1nc[nH]c1O [ONC0003682, 5hydroxy1himidazole4carboxamide] | 60.3% |  |
| CC(C)=CCC/C(C)=C/CC/C(C)=C/CCC(O)OC/C=C(\C)CCC=C(C)C (stereo not drawn) [ONC0000430, geranylfarnesylacetate gefarnate] | 66.04% |  |
| NS(=O)(=O)NCCNc1nonc1C(=NO)Nc1ccc(F)c(Br)c1 [ONC0005250, epacadostat incb024360] | 130.3% |  |
| C[N+]1([O-])C2CCC1CC(OC(=O)C(CO)c1ccccc1)C2 (stereo not drawn) [ONC0004212, atropine oxide] | 82.92% |  |
| CCS(=O)(=O)N(C)[C@H]1c2cc(C#N)ccc2OC(C)(C)[C@@H]1O [ONC0002693, chromanol293b3r4s] | 103.9% |  |
| COC(=O)C1=C(C)NC(C)=C(C(=O)O[C@@H]2CCCN(Cc3ccccc3)C2)[C@@H]1c1cccc([N+](=O)[O-])c1 (racemic) [ONC0004618, benidipine hydrochloride] | 66.69% |  |
| CCCCCCCCCCCCOS(=O)(=O)O [ONC0002181, sodiumdodecylsulfate] |  | 96.71% |
| NC[C@H]1O[C@H](O[C@H]2[C@H](O[C@@H]3O[C@H](CO)[C@@H](O)[C@H]3O)[C@@H](O)[C@H](N)C[C@@H]2N)[C@H](N)[C@@H](O)[C@@H]1O [ONC0001104, ribostamycin sulfate] | 39.68% |  |
| CC(C)OC(=O)CNC(=O)[C@H](CS)NC(=O)CC[C@H](N)C(=O)O [ONC0002985, glutathionemonoisopropylester] | 70.59% |  |
| CN1CCN(C(=O)C2C(C(=O)O)[C@@H]3CC[C@H]2O3)CC1 (stereo partly drawn) [ONC0001871, lb100] | 109.3% |  |
| CCCCCCCCCCCCCCCC(=O)OC[C@H](O)[C@H]1OC(=O)C(=O)C1O (stereo partly drawn) [ONC0004072, ascorbyl palmitate] | 135.5% |  |
| OCCCNc1cc(-c2ccnc(Nc3cccc(Cl)c3)n2)ccn1 [cgp60474] | 9.09% |  |
| Cc1cn([C@@H]2C[C@@H](O)[C@H](CO)O2)c(=O)[nH]c1=O [ONC0004416, telbivudine sebivo tyzeka] | 98.41% |  |
| CCN(CC)CCN1C(=O)C(=Cc2ccc(OC)cc2)Nc2ccccc21 [ONC0005609, caroverine] | 42.25% |  |
| NC(=O)[C@H]1CCS[C@@H]2C[C@]3(CCCN3C(=O)Cc3ccc(NC(=O)COc4ccc(Cl)cc4Cl)cc3)C(=O)N12 [ONC0001082, st 2825] | 47.43% |  |
| C[C@]12C=CC(=O)C=C1CCC1C2[C@@H](O)C[C@@]2(C)C1CC[C@]2(O)C(=O)COC(=O)CCC(=O)O (stereo partly drawn) [ONC0004028, prednisolone hemisuccinate] | 62.59% |  |
